Measured values from PubChem BioAssay (NCI).
This is part of a sample that, as a whole, favours compounds with a hit. Of some 79,000 tested, about 15% had one in any assay. Cut-off read from the data, not from the text of the source: active = growth inhibition above about 70%; inactive = the rest.

Assays:
[1] = NCI Yeast Anticancer Drug Screen. Data for the rad50 strain (AID 155);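 note: 0% = growth of vehicle-only cultures of the same strain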; conditions: S. cerevisiae rad50 strain growth inhibition; at 50.0 µM; hits give high values
Procedure, shortened: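 Inhibition values express reduced yeast growth in compound-treated cultures relative to vehicle-treated controls.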

[2] = NCI Yeast Anticancer Drug Screen. Data for the mec2-1 strain (AID 157); conditions: S. cerevisiae mec2-1 strain, at 50.0 µM, hits give high values
Procedure, shortened: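 Compounds were applied to mec2-1 yeast cells. Their growth was then compared with that of vehicle-treated cultures to give growth inhibition.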

[3] = NCI Yeast Anticancer Drug Screen. Data for the sgs1 mgt1 strain (AID 161);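 note: 0% = growth of cultures given vehicle only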; conditions: S. cerevisiae sgs1 mgt1 strain, at 50.0 µM, hits give high values
Procedure, shortened: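 Percent growth inhibition was derived by comparing compound-exposed mutant yeast with vehicle-exposed cultures. The strain carries alterations in DNA damage repair.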

[4] = NCI Yeast Anticancer Drug Screen. Data for the cln2 rad14 strain (AID 165);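 note: 0% = growth equal to vehicle treated cultures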; conditions: S. cerevisiae cln2 rad14 strain, at 50.0 µM, hits give high values
Procedure, shortened: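 Strain: cln2 rad14 yeast, altered in cell cycle control and DNA damage repair. Read-out: growth inhibition vs vehicle.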

[5] = NCI Yeast Anticancer Drug Screen. Data for the bub3 strain (AID 167); conditions: S. cerevisiae bub3 mutant strain, at 50.0 µM, hits give high values
Procedure, shortened: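 Steps: expose the mutant yeast strain to compound; grow alongside vehicle-treated cultures; measure growth; express inhibition against the vehicle cultures.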

[6] = NCI Yeast Anticancer Drug Screen. Data for the mlh1 rad18 strain (AID 175); conditions: S. cerevisiae mlh1 rad18 strain growth inhibition; at 50.0 µM; hits give high values
Procedure, shortened: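 A repair-deficient yeast strain is exposed to test compound, and growth is scored relative to vehicle-treated controls.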

Measured: growth inhibition

ClCCCCSC1CCCCC1
inactive: [1] -5.7% | [2] -9.15% | [3] -5.4% | [4] -3.1% | [5] 0.6% | [6] -25.1%

Nc1ccc(P(=O)(O)c2ccc(N)cc2Br)c(Br)c1
inactive: [1] 35.1% | [2] -6.1% | [3] 18.4% | [4] 1.55% | [5] -4% | [6] -6.8%

ONC1=Nc2cc(Cl)ccc2C(=S)N2CSCC12 (stereo not given)
inactive: [1] 1.55% | [2] 18.6% | [3] -0.25% | [4] 0.45% | [5] -9.8% | [6] 18.8%

COc1ccc(N)c(OC)c1
inactive: [1] -30.6% | [2] -37% | [3] -90% | [4] 12.9% | [5] -39.6% | [6] -34%

Nc1cc2c(cc1Br)-c1ccc(Br)cc1C2=O
inactive: [1] -6.65% | [2] -6.65% | [3] -0.7% | [4] -30.2% | [5] 21.4% | [6] -5.25%

O=C1CCCC2=C1C(c1ccc(Cl)c(Cl)c1)C1=C(CCCC1=O)O2
inactive: [1] 1.05% | [2] 7.05% | [3] -7.25% | [4] -18.5% | [5] 12.6% | [6] 6.45%

Cc1cc2nc3c(C(O)C(O)C(O)CO)nn(-c4ccccc4)c3nc2cc1C (stereo not given)
inactive: [1] -2.55% | [2] 5.05% | [3] -9.25% | [4] -15.6% | [5] -5.05% | [6] 16.1%

N[C@@H](CO)[C@@H](O)c1ccc([N+](=O)[O-])cc1
inactive: [1] 1.5% | [2] -7.7% | [3] -3.9% | [4] -38.5% | [5] 1.5% | [6] -4.6%

O=[N+]([O-])c1ccc(NC(=S)Nc2ccc([N+](=O)[O-])cc2)cc1
inactive: [1] 5.05% | [2] -17.6% | [3] -1.1% | [4] -25.8% | [5] 5.7% | [6] 2.75%

O=C1c2cc([N+](=O)[O-])ccc2-c2c(F)cc(F)cc21
inactive: [1] -58.5% | [2] -8.05% | [3] 9.35% | [4] -50.4% | [5] -2.1% | [6] -10.7%

O=C1CSC(c2ccc(Cl)cc2)N1c1ccc(-n2c(-c3ccccc3)nc3ccccc3c2=O)cc1 (stereo not given)
inactive: [1] -3.65% | [2] -12.2% | [3] 5.35% | [4] -43.4% | [5] -0.7% | [6] 14.8%

COC(=O)c1ccccc1NN=Nc1ccccc1Cl
inactive: [1] 3.5% | [2] -17.7% | [3] -0.95% | [4] 8.3% | [5] 6.4% | [6] 11.1%

COc1ccc(-c2ccc(OC)cc2)cc1
inactive: [1] 2.9% | [2] -2.75% | [3] -3.8% | [4] -0.65% | [5] 21.4% | [6] 3%

COC(=O)c1noc2c1CSC1=C2CS(=O)(=O)c2ccccc21
inactive: [1] 16.4% | [2] 22% | [3] 30.4% | [4] 14.8% | [5] 17.2% | [6] 26.6%

N=c1ccc2nc(N)nn(O)c-2c1
inactive: [1] -1.2% | [2] 12.1% | [3] 2.9% | [4] -3.4% | [5] -37.3% | [6] -44%

CCCCC1c2c([nH]c3ccccc23)C2C(=O)N(c3ccc(OC)cc3)C(=O)C2C1CCC (stereo not given)
inactive: [1] 9.75% | [2] -19.5% | [3] -14.6% | [4] -27.5% | [5] 1.6% | [6] -5.6%

CCOC(=O)C(C)C(=O)C(C)C (stereo not given)
inactive: [1] -1.65% | [2] 0.5% | [3] 0.75% | [4] -11.8% | [5] 13.7% | [6] -9.35%

C=CCNC(=S)N/C=C(\C#N)c1nc2ccccc2s1
inactive: [1] 0.3% | [2] -6.3% | [3] -15% | [4] 32.4% | [5] -4.35% | [6] 31.3%

CCC(=O)OCC[N+](C)(C)C
inactive: [1] -29.2% | [2] -37.6% | [3] -22.9% | [4] -4.25% | [5] -38.5% | [6] -20.9%

O=C(N/N=C/c1cc(-c2ccccc2Cl)c(-c2ccccc2Cl)o1)c1ccncc1
inactive: [1] 14.5% | [2] 23.6% | [3] 38.4% | [4] 28% | [5] 26.7% | [6] 28.3%

CC(C(=O)O)C(C)(O)C(C)(C)C (stereo not given)
inactive: [1] -3.9% | [2] 1.05% | [3] -5.25% | [4] -37.4% | [5] 12.2% | [6] -6.95%

O=c1oc2c(c(N(c3ccccc3)c3ccccc3)c1Cl)CCc1nc(-c3ccccc3)sc1-2
inactive: [1] 3% | [2] -1.25% | [3] -7.6% | [4] 10.8% | [5] -1.55% | [6] -14.9%

Cn1c(=O)c2[nH]c(N/N=N/c3nncs3)nc2n(C)c1=O
inactive: [1] -67.5% | [2] -117% | [3] -51.9% | [4] -19.8% | [5] -19.4% | [6] -117%

Cc1c(C(=O)CC(=O)C(=O)Nc2ccc(Cl)cc2)[n+](=O)c2ccccc2n1[O-]
inactive: [1] 9.9% | [2] -2.25% | [3] 0.65% | [4] 19.4% | [5] 8.35% | [6] -0.3%

CCC1=NO[C@@H](C(=O)OCc2ccccc2)[C@H]1C
inactive: [1] -12.2% | [2] 5.25% | [3] -7.2% | [4] -29.2% | [5] 9.15% | [6] -21.4%

COC(=O)c1ccccc1NC(OC)c1cccc([N+](=O)[O-])c1 (stereo not given)
inactive: [1] 18.6% | [2] 13.4% | [3] 12.1% | [4] 17.7% | [5] 12.6% | [6] 5.55%

CCC(=O)Nc1cccc([N+](=O)[O-])c1OC
inactive: [1] -5.35% | [2] 23.4% | [3] -7.45% | [4] -52.2% | [5] 9.15% | [6] -15.2%

N=C(N)SCCC(=O)O
inactive: [1] -29.4% | [2] -21.1% | [3] -39.7% | [4] -69.6% | [5] 17.4% | [6] -56.6%

NC(=O)c1n[nH]n(-c2ccccc2)c1=O
inactive: [1] -13.2% | [2] -5.35% | [3] -7.75% | [4] 0.15% | [5] -19.9% | [6] 3.85%

N#C/C(N)=C(/C#N)N=Cc1ccccc1
inactive: [1] 15.9% | [2] 21.3% | [3] 8.4% | [4] -64.4% | [5] 7.2% | [6] 18.9%

O=c1ccc2cc(Br)ccc2o1
inactive: [1] 6.65% | [2] 16.7% | [3] 16.6% | [4] -16.4% | [5] 10.7% | [6] 4.35%

COC(=O)c1ccccc1/C=C1\SC(=S)NC1=O
inactive: [1] -1.6% | [2] 6.3% | [3] 17.9% | [4] -9.85% | [5] -4.95% | [6] -0.7%

O=C1C(=O)c2ccccc2C(O)=C1c1ccc(Br)cc1
inactive: [1] 8.85% | [2] -9.5% | [3] -2.8% | [4] -4.9% | [5] -3.65% | [6] -8.9%

c1cc(OCC2CO2)ccc1OCC1CO1 (stereo not given)
inactive: [1] 41% | [2] 19.9% | [3] 33.1% | [4] -24.9% | [5] 8.8% | [6] 49.4%

O=[N+]([O-])C(=C(N1CCOCC1)N1CCOCC1)/C(Cl)=C(\Cl)Br
inactive: [1] -19.2% | [2] -1.1% | [3] -0.6% | [4] -14.1% | [5] 4.5% | [6] 2.55%

CCOC(=O)CS
inactive: [1] 11.2% | [2] -6.5% | [3] -15.6% | [4] 5.7% | [5] 20.6% | [6] 22.6%

O=C(O)c1ccncc1C(=O)O
inactive: [1] -4.3% | [2] -9.3% | [3] -17.1% | [4] 0.25% | [5] -5.8% | [6] 3%

CCSC1(SCC)C(=O)OC2=C(CCCCC2)C1N(C)c1ccccc1 (stereo not given)
inactive: [1] -15.2% | [2] -12.7% | [3] -14.4% | [4] -22.6% | [5] 1.1% | [6] -12.7%

C=CC[N+](C)(CC=C)CC[N+](C)(CC=C)CC=C
inactive: [1] -15% | [2] 1.35% | [3] -14.9% | [4] -43.5% | [5] 1.6% | [6] -18.4%

N#CC1(N=Cc2ccc3c(c2)OCO3)c2ccccc2-c2ccccc21
inactive: [1] 15.2% | [2] 6.85% | [3] 5.8% | [4] -9.35% | [5] 8.55% | [6] 4.95%
